# In the supplement of paper PMC13380429:
# Columns and labels:
# [1] = test system: Vero E6 infected with SARS-CoV-2; assay: morphology score (similarity to uninfected cells); higher = more like uninfected cells; conditions: 24 h
# [2] = test system: Vero E6 infected with SARS-CoV-2; assay: SARS-CoV-2 infection rate relative to infected DMSO; higher = more infection, active = 60 or less; conditions: 24 h
SMILES,morphology score [1],SARS-CoV-2 infection rate [2]
O=C(c1c(F)ccc(NS(=O)(=O)N2CC[C@@H](F)C2)c1F)c1c[nH]c2ncc(-c3cnc(C4CC4)nc3)cc12 (10 µM),0.162,103% (inactive)
Cc1ccc(NC(=O)c2ccc(CN3CC[C@H](N(C)C)C3)c(C(F)(F)F)c2)cc1Nc1nccc(-c2cncnc2)n1 [bafetinib] (0.833333 µM),0.358,104% (inactive)
CN1[C@@H]2C[C@@H](O)C[C@H]1[C@@H]1O[C@@H]12 [scopine] (10 µM),0.146,93.5% (inactive)
COc1ccccc1C1(O)CCN(CCCn2c3ccccc3c3ccccc32)CC1 (0.833333 µM),0.0278,97.5% (inactive)
COc1cccc(-n2nc(C(=O)O)cc2-c2ccc(C3CCCCC3)c(Cl)c2)c1 (10 µM),0.0895,102% (inactive)
CCOC(=O)Nc1ccc2c(c1)N(C(=O)CCN1CCOCC1)c1ccccc1S2 [moracizine] (10 µM),0.154,112% (inactive)
O=C1CCC[C@@H]2[C@H]3CCCN4CCC[C@@H](CN12)[C@@H]34 [matrine] (10 µM),0.0694,112% (inactive)
CC(C)(CO)c1cc2cc(NC(=O)C3(c4ccc5c(c4)OC(F)(F)O5)CC3)c(F)cc2n1C[C@@H](O)CO [tezacaftor] (10 µM),-0.0125,108% (inactive)
CC(=O)OC[C@H]1O[C@@](COC(C)=O)(O[C@H]2O[C@H](COC(C)=O)[C@@H](OC(C)=O)[C@H](OC(C)=O)[C@H]2OC(C)=O)[C@@H](OC(C)=O)[C@@H]1OC(C)=O [sucrose-octaacetate] (10 µM),0.0471,103% (inactive)
O=C1C=CC[C@@H]2[C@H]3CCCN4CCC[C@@H](CN12)[C@@H]34 [sophocarpine] (10 µM),-0.0321,112% (inactive)
Cn1nccc1Nc1nccc(-c2ccn([C@H](CO)c3ccc(Cl)c(F)c3)c(=O)c2)n1 (0.833333 µM),0.0519,106% (inactive)
CCCCCCCCCCCCCCCCO [1-hexadecanol] (10 µM),-0.278,110% (inactive)
Cc1cc(NC(=O)NCCN2CCC(O)(Cc3ccccc3)CC2)c2ccccc2n1 [palosuran] (10 µM),-0.00351,112% (inactive)
COc1cccc(C=NCCN=Cc2cccc(OC)c2[O-])c1[O-].[Cl-].[Mn+3] (10 µM),-0.0731,95% (inactive)
CC(OC(=O)OC1CCCCC1)OC(=O)C1=C(CSc2nnnn2CCN(C)C)CS[C@@H]2[C@H](NC(=O)Cc3csc(N)n3)C(=O)N12 (some centres not stated) [cefotiam-cilexetil] (10 µM),-0.0288,109% (inactive)
CC(=O)OCC(=O)[C@@]1(O)CC[C@H]2[C@@H]3CCC4=CC(=O)CC[C@]4(C)[C@@]3(F)[C@@H](O)C[C@@]21C (10 µM),0.0369,99.5% (inactive)
CNc1nc(NCc2ccc(NS(C)(=O)=O)cc2Cl)cc(-c2ccccn2)n1 (10 µM),0.193,97.5% (inactive)
Cc1[nH]c(/C=C2\C(=O)Nc3ccc(S(=O)(=O)N(C)c4cccc(Cl)c4)cc32)c(C)c1C(=O)N1CCN(C)CC1 (10 µM),0.493,104% (inactive)
COc1cc(OC)cc(-c2ccc3c(-c4ccc(F)cc4)n[nH]c3n2)c1 (10 µM),0.102,106% (inactive)
COc1cc(-c2ncn(/C=C\C(=O)OC(C)C)n2)cc(C(F)(F)F)c1 (10 µM),-0.358,114% (inactive)
CC(C)NCCCn1c(Sc2cc3c(cc2I)OCO3)nc2c(N)ncnc21 (0.833333 µM),0.255,96.5% (inactive)
OC(CCN1CCCCC1)(c1ccccc1)C1CC2C=CC1C2 (configuration not stated) [biperiden] (10 µM),0.48,75.5% (inactive)
CCCC[C@H]1C(=O)N(c2ccccc2)N(c2ccc(O)cc2)C1=O [oxyphenbutazone] (0.833333 µM),0.131,102% (inactive)
Nc1nc2c(c(N3CCNCC3)n1)CCC1=C2[C@@H]2CCCC[C@@H]2O1 (10 µM),0.247,83.5% (inactive)
O=S(=O)(O)c1cc(O)ccc1O [etamsylate] (10 µM),0.0853,94.5% (inactive)
NC(=O)c1cccc(N)c1 [3-amino-benzamide] (10 µM),-0.037,102% (inactive)

SMILES,morphology score [1],SARS-CoV-2 infection rate [2]
CNC(=O)CN1CCC(Oc2cc3c(Nc4cccc(Cl)c4F)ncnc3cc2OC)CC1 (0.833333 µM),-0.193,107% (inactive)
CCOC(=O)c1ncn2c1CN(C)C(=O)c1cc(F)ccc1-2 [flumazenil] (10 µM),0.0898,88.5% (inactive)
CNC(=O)c1ccc(N2C(=S)N(c3cnc(C#N)c(C(F)(F)F)c3)C(=O)C23CCC3)cc1F [apalutamide] (10 µM),0.0169,109% (inactive)
O=C(O)[C@H]1CC[C@H](c2cc3cccnc3c(-c3cccc(F)c3)n2)CC1 (10 µM),0.315,103% (inactive)
COc1ccc2[nH]c(SCc3ncc(C)c(OC)c3C)nc2c1 [omeprazole-sulfide] (10 µM),0.191,104% (inactive)
CNC1CC(c2ccc(Cl)c(Cl)c2)c2ccccc21 (configuration not stated) [indatraline] (10 µM),-0.112,114% (inactive)
O=c1cc(N2CCOCC2)oc2c(-c3cccc4c3sc3ccccc34)cccc12 (0.833333 µM),0.352,68% (inactive)
O=C(OC(C(F)(F)F)C(F)(F)F)N1CCN(Cc2cccc(Oc3ccccc3)c2)CC1 (10 µM),-0.142,24.5% (active)
O=C(Nc1cccc2cccnc12)c1ccc(N2C(=O)[C@@H]3[C@H](C2=O)[C@H]2C=C[C@@H]3C2)cc1 (10 µM),0.00174,102% (inactive)
Ic1cc(-c2ccccc2)ncn1 [4-iodo-6-phenylpyrimidine] (10 µM),0.254,81.5% (inactive)
CCCCNc1ncc(-c2ccc(CN3CCOCC3)cn2)c(N[C@H]2CC[C@H](O)CC2)n1 (10 µM),0.102,113% (inactive)
COc1ccccc1N1CCN(CCN2C(=O)CC3(CCCC3)CC2=O)CC1 (10 µM),-0.291,116% (inactive)
O=C(O)CCNc1cc(N2CCc3ccccc3CC2)nc(-c2ccccn2)n1 (10 µM),0.19,101% (inactive)
COCCCN1CCC(NC(=O)c2cc(Cl)c(N)c3c2OCC3)CC1 [prucalopride] (10 µM),0.0302,109% (inactive)
CC(=O)c1ccc2c(c1)[C@H](NC(=O)c1ccc(F)c(Cl)c1)[C@H](O)C(C)(C)O2 [tonabersat] (10 µM),0.372,94.5% (inactive)
Cc1cccc(/C=C/c2ccccc2)n1 (10 µM),0.0753,98% (inactive)
NCCCC[C@H](NC(=O)[C@@H]1CCCN1C(=O)[C@@H]1CSSC[C@H](NC(=O)CNC(=O)CNC(=O)CN)C(=O)N[C@@H](Cc2ccc(O)cc2)C(=O)N[C@@H](Cc2ccccc2)C(=O)N[C@@H](CCC(N)=O)C(=O)N[C@@H](CC(N)=O)C(=O)N1)C(=O)NCC(N)=O [terlipressin] (10 µM),0.0361,112% (inactive)
NC[C@H]1CC[C@H](C(=O)O)CC1 [tranexamic-acid] (10 µM),0.0762,108% (inactive)
CN(C)C1CCN(C(=O)c2ccc(NC(=O)Nc3ccc(-c4nc(N5CCOCC5)nc(N5CCOCC5)n4)cc3)cc2)CC1 (10 µM),-0.0113,115% (inactive)
O=C(O)CCc1cc(I)c(Oc2ccc(O)cc2)c(I)c1 [diiodothyropropionic-acid] (10 µM),0.207,92% (inactive)
Cc1ncc(C[n+]2csc(CCOP(=O)(O)OP(=O)(O)O)c2C)c(N)n1 [thiamine-pyrophosphate] (10 µM),0.112,105% (inactive)
C[N+](C)(C)CC(=O)O [betaine] (10 µM),0.11,102% (inactive)
C[N+]1([O-])[C@@H]2CC[C@H]1C[C@@H](OC(=O)C(CO)c1ccccc1)C2 (some centres not stated) [atropine-oxide] (10 µM),0.0224,106% (inactive)
N=C(N)NC(=O)c1cnccn1 [pyrazinoylguanidine] (10 µM),0.0685,108% (inactive)
CCCCc1ccc2[nH]c(NC(=O)OC)nc2c1 [parbendazole] (10 µM),-0.112,111% (inactive)
